From PubChem BioAssay AID2289 (National Center for Advancing Translational Sciences (NCATS), 2010)
About 3,300 (0.97%) of roughly 340,000 compounds were called active. Roughly 9% stayed inconclusive and do not appear here. The call rests on the fitted dose curve; in most records, active means well fitted inhibition curve with a large enough effect; inconclusive means small, poorly fitted or top-dose-only effect, or effect the other way; inactive means flat fitted curve, though single readings scatter. The list shows a part of the results.

Assay: qHTS Assay for Modulators of miRNAs and/or Inhibitors of miR-21; further: nearly all actives have a fitted effect of over 55% in size
Conditions: HeLa miR-21-FLuc reporter, luciferase luminescence, 48 h; actives lower the signal
How it was run: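 HeLa cells endogenously expressing miR-21, stably carrying CMV-driven firefly luciferase with a downstream miR-21 binding site, 2000 cells/well. Titrations up to approximately 40 uM, 48 hours; luciferase luminescence read.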
Potency means the concentration at half of the fitted maximal effect.

Potency, active:
Clc1ccc(-c2noc(CN3CCOCC3)n2)cc1 16.5 µM, O=[N+]([O-])c1ccccc1OCCCOc1cccc2cccnc12 5.21 µM, Brc1ccccc1OCCOc1cccc2cccnc12 11.7 µM, COc1cccc(OC)c1OCCCOc1cccc2cccnc12 7.36 µM, c1ccc(OCCOc2cccc3cccnc23)cc1 13.1 µM, CC(C)Sc1nc(SCC(=O)O)c2c3c(sc2n1)COC(C)(C)C3 9.27 µM, COCCCNC(=O)C1CCN(C(=O)c2oc3cc4sc(N(C)C)nc4cc3c2C)CC1 14.7 µM, Cc1ccc(C)c(NC(=S)c2ccc3ccccc3n2)c1 1.65 µM, Cc1ccccc1NC(=S)c1ccc2ccccc2n1 7.36 µM, N/C(=N\OC(=O)COc1ccc2ccccc2c1Br)c1ccccn1 7.36 µM, N/C(=N\OC(=O)COc1ccc2ccccc2c1Br)c1ccncc1 16.5 µM, CCOC(=O)c1c(NC(=O)CN2CCN(C)CC2)sc(C(=O)Nc2ccccc2)c1C 18.5 µM, COc1cc(/C=N/NS(=O)(=O)c2ccc(C)cc2)ccc1OCc1cccc(C(=O)O)c1 0.464 µM, COc1cc(/C=N/NS(=O)(=O)c2ccc3ccccc3c2)ccc1OCc1ccc(C(=O)O)cc1 0.414 µM, Cc1cc(SCC(=O)Nc2nsc(-c3ccc(C(C)(C)C)cc3)n2)nc2ccccc12 2.33 µM, CC(=O)Nc1ccc(N=Nc2ccccc2)cc1 1.65 µM, CC1CCN(C(=O)Cn2nnc(-c3cccs3)n2)CC1 7.36 µM, O=C(/C=C/Nc1ccccc1F)c1ccc(Br)cc1 0.293 µM, COc1ccc(/C=N/n2c(N)nc3ccccc32)cc1OC 16.5 µM, Cn1c(-c2ccc3nc(N)sc3c2)nc2cc(N)ccc21 18.5 µM, Cc1nc(C#N)c(N/N=C/c2cccc(Cl)c2)o1 7.36 µM, Cc1cc(C(=O)Nc2sc3c(c2C#N)CCC(C)C3)cs1 (configuration not stated) 0.736 µM, COc1ccc(-c2noc(-c3cccc(OC)c3OC)n2)cc1OC 2.93 µM, O=C(Nc1ccc(NC(=O)c2cccs2)cc1)c1ccco1 8.26 µM, Fc1ccc(OCc2nnc(-c3ccccc3Br)o2)c(Cl)c1 13.1 µM, Cc1cc(NC(=O)CCC2CCCCC2)no1 16.5 µM, Cc1cc(N2CCOCC2)n2ncc(-c3ccccc3Cl)c2n1 1.65 µM
